Mito fusion yeast = blocks mitochondrial division or promotes mitochondrial fusion | Potency, µM (series often up to 46.1 µM), usual class: activators | AID 485298 | S. cerevisiae fusion-defective mutant growth rescue, CellTiterGlo 48 h | 320,000 tested, 0.23% active; also: nearly all actives have a fitted effect of over 45% in size
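Temperature-sensitive fusion-defective S. cerevisiae (e.g. fzo1-1, mgm1-5) were grown with compound in YPEG medium (3% ethanol, 3% glycerol) for 48 hours at 37C. Growth rescue was measured as viability by CellTiterGlo luminescence after 10 minutes at ambient.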
SW480 rerep = inducers of DNA re-replication in SW480 colon cancer cells. 340,000 tested, 1.8% active. Potency, µM (top dose mostly 46.1 µM), usual class: activators. AID 624297. SW480 DNA re-replication, Hoechst DNA content imaging, 48 h; also: nearly all actives have a fitted effect of over 55% in size
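Cells (250 per well) received 23 nL compound or DMSO by pin tool and were kept 48 hr at 37 C, 5% CO2. Nuclei were then stained with Hoechst for 40 min and scanned for DNA content.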
Integrin act MD = integrin-mediated muscular dystrophy alleviation activation | 350,000 tested, 0.064% active | Potency, µM (series often up to 38.3 µM), hits mostly activators | alpha7betagal myoblasts, beta-gal FDG fluorescence, 48 h; also: nearly all actives have a fitted effect of over 60% in size
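Alpha7betagal+/- myoblasts (passage 13) were plated 16-24 hr, then exposed to compounds (1:260 dilution of DMSO stock) for 48 hours at 37C. After MPER lysis, β-galactosidase reporter activity was read as FDG fluorescence (ex 480/em 540) after 30 minutes.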
MCF10A rereplic = induces DNA re-replication in MCF 10a normal breast cells; MCF 10A DNA re-replication, Hoechst nuclear intensity, 48 h; Potency, µM (series often up to 46.1 µM), actives largely listed as activators; 350,000 tested, 2.9% active; also: nearly all actives have a fitted effect of over 50% in size
AT treatment = candidate therapy for ataxia-telangiectasia; Potency, µM (highest dose often 57.5 µM), actives largely listed as activators; AID 485349; F2112 A-T fibroblasts, KAP-1 phosphorylation AlphaLISA; neocarzinostatin DNA damage 30 min before lysis; 320,000 tested, 0.19% active; also: nearly all actives have a fitted effect of over 45% in size
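ATM-like activity read as KAP-1 phosphorylation via AlphaLISA donor/acceptor antibody pairs after lysis and 6 hr at 25C. Cells were ATM-null patient fibroblasts (F2112, hTERT), dosed 60 min, then exposed to the DSB inducer NCS for 30 min.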
Each line names hits and unclear results; the compound was inactive in the other large screens. Only some compounds are listed: those with a hit (about 4.2% of all), similar ones and a draw of the others. Calls follow the shape of the dose curve; as a rule, active = well fitted activation curve with a large enough effect; inconclusive = small, poorly fitted or top-dose-only effect; inactive = no such curve, though single readings can be large or run the other way.

COc1ccc(Cl)cc1NC(=O)CN(C)C(=O)Cc1ccc2c(c1)CCC2	Integrin act MD inconclusive
Cc1cc(OCc2cc(C(=O)N3CCC(Oc4cccnc4)CC3)no2)cc(C)c1Cl	MCF10A rereplic 21µM
C(=N\N1CCN(Cc2cccc3ccccc23)CC1)/c1cccnc1	MCF10A rereplic 26µM, AT treatment inconclusive
O=C(O)c1ccn2c(C(=O)c3ccccc3)c(-c3ccccc3)cc2c1	MCF10A rereplic inconclusive
CCCCNC(=O)COn1nnc2ccc(S(=O)(=O)N3CCOCC3)cc21	none
Cc1nc2c(cc1NC(=O)C(C)(C)C)nc(C)n2Cc1ccccc1	none
CC(=O)N1CC2(CC(c3ccccc3C(F)(F)F)=NO2)CN1c1ccc(Cl)cc1 (stereo not drawn)	none (no result: Mito fusion yeast, SW480 rerep, MCF10A rereplic, AT treatment)
Cc1ccc(S(=O)(=O)c2c(C)nn(C(C)(C)C)c2OC(=O)c2ccco2)cc1	MCF10A rereplic 13µM
Cc1ccc(S(=O)(=O)NCCC(c2ccccc2)c2ccco2)cc1 (stereo not drawn)	none (no result: AT treatment)
O=C(O)c1cc(N=Cc2c(O)c3ccccc3oc2=O)ccc1O	SW480 rerep inconclusive, Integrin act MD 7.1µM
CCOc1ccccc1NC(=O)c1ccccc1-c1nc(-c2ccccc2)no1	SW480 rerep 23µM, AT treatment inconclusive
CC1(c2nnc(-c3cccc(Cl)c3)o2)CC(c2cccnc2)=NO1 (stereo not drawn)	none (no result: Mito fusion yeast, AT treatment)
O=C(COC(=O)Cn1cnc2ccccc21)Nc1ccc(Br)cc1	none (no result: Mito fusion yeast, SW480 rerep, MCF10A rereplic, AT treatment)
Clc1ccc(Nc2nc(NCCN3CCOCC3)nc(N3CCOCC3)n2)cc1	SW480 rerep 9.2µM, MCF10A rereplic inconclusive
O=C(N/N=C\c1ccc([N+](=O)[O-])o1)c1cncc(Br)c1	MCF10A rereplic inconclusive
C[C@H](CO)N1C[C@H](C)[C@@H](CN(C)C(=O)Nc2ccccc2)Oc2ncc(-c3ccc(C#N)cc3)cc2C1=O	none (no result: Mito fusion yeast, SW480 rerep, MCF10A rereplic, AT treatment)
O=C(NC(=O)N1CCN(c2cccc(Cl)c2)CC1)c1ccccc1	MCF10A rereplic inconclusive
CN1C2=CC=CC=CC2=[N+](C)C12C([N+](=O)[O-])=CC(=[N+]([O-])[O-])C=C2[N+](=O)[O-] (stereo not drawn)	SW480 rerep 0.65µM, MCF10A rereplic inconclusive
CCOC(=O)CC(=O)CSc1nc2ccc(C)cc2cc1C#N	MCF10A rereplic 23µM
COC(=O)[C@@]1(Cc2ccc(F)cc2)[C@H]2c3cc(C(=O)N4CCCC4)n(CCc4c[nH]c5ccc(OC)cc45)c3C[C@H]2CN1C(=O)c1ccccc1	none (no result: Integrin act MD)
O=C1C=C(NCc2ccc(Cl)cc2Cl)C2(CCCCC2)O1	SW480 rerep inconclusive, MCF10A rereplic 9.2µM
Cc1ccc(O)c(NC(=S)NC(=O)/C=C/c2ccco2)c1	SW480 rerep 16µM
Cc1ccc(OCC(=O)N2N=C(C(F)(F)F)CC2(O)C(C)(C)C)cc1C (stereo not drawn)	SW480 rerep inconclusive, MCF10A rereplic 8.2µM
CC1(C)CC(=O)C(C=Nc2ccc(O)c(N=CC3=C(O)CC(C)(C)CC3=O)c2)=C(O)C1	none
O=C(C1CC1)N1CCC(C(O)(c2ccccc2)c2ccccc2)CC1	none
O=C1CC(c2ccc(Cl)c([N+](=O)[O-])c2)c2ccc3ccccc3c2N1 (stereo not drawn)	Mito fusion yeast 13µM
O=C(NN=Cc1ccc(F)cc1)c1ccccc1NS(=O)(=O)c1cccs1	none (no result: Mito fusion yeast)
COCc1ccc(C(=O)N2CCCC(CCC(=O)NCc3ccccc3F)C2)o1 (stereo not drawn)	SW480 rerep 12µM, MCF10A rereplic 13µM
CCCN(CC(=O)Nc1ccccc1C)C(=O)C1CCN(S(=O)(=O)c2ccc(C)c(C)c2)CC1	none (no result: Mito fusion yeast, SW480 rerep, MCF10A rereplic, AT treatment)
NC(=O)N1N=C2/C(=C/c3ccccc3)CCCC2C1c1ccccc1 (stereo not drawn)	MCF10A rereplic 8.2µM
CC1Cc2ccccc2N1CC(=O)NCc1ccc2c(c1)OCO2 (stereo not drawn)	none (no result: SW480 rerep)
COc1cc(C(=O)N/N=C/c2ccsc2C)cc(OC)c1OC	SW480 rerep 0.65µM, MCF10A rereplic inconclusive
COc1cccc(OC)c1C(=O)OCC(=O)N(C)c1ccccc1	Integrin act MD inconclusive
c1ccc(CN2CCN(C(c3ccccc3)c3ccccc3)CC2)cc1	MCF10A rereplic 21µM, AT treatment inconclusive
N#C/C(=C/c1cn(-c2ccccc2)nc1-c1cccc(OCc2ccc(F)cc2)c1)C(=O)NCCCn1ccnc1	SW480 rerep inconclusive, MCF10A rereplic 10µM
Cc1nn(CC(=O)Nc2ccc3c(c2)OCCO3)c(C)c1[N+](=O)[O-]	none (no result: Mito fusion yeast)
O=C(OCC#CCSc1nnc(-c2cccc3ccccc23)s1)c1cccs1	none (no result: SW480 rerep, Integrin act MD, MCF10A rereplic)
Cc1ccccc1-n1c2nc(=O)n(C)c(=O)c-2cc2ccccc21	SW480 rerep 18µM, MCF10A rereplic 21µM
CCSc1n[nH]c(=O)[nH]c1=O	none
C=Cc1cc2c(cc1O)CCC1C2CCC2(C)C(O)CCC12 (stereo not drawn)	SW480 rerep inconclusive, MCF10A rereplic 10µM (no result: Mito fusion yeast, AT treatment)
CCCCn1nnnc1SCC(=O)Nc1sc2c(c1C#N)CCCC2	MCF10A rereplic 11.2µM
c1ccc(-c2noc(C34CC5CC(CC(C5)C3)C4)n2)nc1	none
O=C(CN1C(=O)CS/C1=C\c1nc(-c2ccc(Cl)cc2)cs1)Nc1cccnc1Cl	SW480 rerep inconclusive, MCF10A rereplic inconclusive
Cn1nc(-c2ccc(Cl)cc2)c2cc(C(=O)NC3CC3)sc21	SW480 rerep inconclusive, MCF10A rereplic 6.5µM
O=C(CCN1C(=O)/C(=C/c2ccccc2)SC1=S)N[C@@H](CO)Cc1ccccc1	SW480 rerep inconclusive, MCF10A rereplic inconclusive
Brc1ccccc1-c1nnc(SCc2nc3ccccc3s2)o1	MCF10A rereplic 9.2µM
Cc1ccc(-c2[nH]c(-c3ccc(C(=O)O)cc3)nc2-c2ccccc2)cc1	SW480 rerep inconclusive, MCF10A rereplic 9.2µM
CC(C)CC(=O)Nc1ccccc1-c1nnn(CC(=O)N2CCc3ccccc3C2)n1	none
CCOC(=O)c1c(-c2ccc(C)cc2)csc1NC(=O)C1CCCO1 (stereo not drawn)	MCF10A rereplic 13µM
COc1ccc(OC)c(C(=O)c2ccc(C(=O)c3cc(OC)ccc3OC)cc2)c1	none
Oc1cccc2ccc(Nc3ccccn3)nc12	SW480 rerep inconclusive, MCF10A rereplic 5.8µM
CCOC(=O)C1(Cc2ccccc2)CCCCCC1=O (stereo not drawn)	none (no result: Mito fusion yeast, AT treatment)
COc1ccc(Nc2nc(N)c([N+](=O)[O-])c(NC3CCCCC3)n2)cc1	SW480 rerep inconclusive, MCF10A rereplic 16µM, AT treatment inconclusive
CCOC(=O)NC1=NCC(C)(C)S1	none (no result: Mito fusion yeast, AT treatment)
CCCC(=O)Nc1ccc2c(c1)nc(CN1CCN(C(=O)OCC)CC1)n2CC	SW480 rerep 9.2µM, MCF10A rereplic 7.31µM
Cc1cc(C(=O)OCC(=O)NC2CCCCC2)c(C)o1	none (no result: AT treatment)
CC(CCc1ccccc1)NC(=O)C1CCCN(C(=O)c2cc3sccc3n2C)C1 (stereo not drawn)	none (no result: AT treatment)
CCOc1ccc(N=Cc2ccc([N+](=O)[O-])cc2)c(O)c1	none (no result: Mito fusion yeast, SW480 rerep, MCF10A rereplic, AT treatment)
CCCCCCC(C)NC(=S)Nc1cc(S(=O)(=O)N(C)C)ccc1C (stereo not drawn)	SW480 rerep inconclusive, MCF10A rereplic 18µM
Oc1c(Cl)cc(Cl)cc1CNc1ccc(Br)cn1	MCF10A rereplic 11µM

Assay outcomes as filed in PubChem.
